NPSR antag – antagonists of human neuropeptide S receptor cAMP signaling. 220,000 compounds, 1% hits. CHO-NPSR cells, cAMP TR-FRET, antagonist mode. Potency, µM (highest dose often 38.3 µM), for inactives: at the top dose activity change, negative = inhibition, most hits filed as inhibitors. Q6W5P4. AID 1461; further: nearly all actives have a fitted effect of over 50% in size
rTrxR1 inhibitor – inhibitors of rat thioredoxin reductase 1; Potency, µM (titrated, usually from 114 µM), without a hit: at the highest dose activity change, negative = inhibition, usual class: inhibitors; 390,000 compounds, 1% hits; recombinant rTrxR1, NADPH fluorescence consumption, selenite substrate; AID 588453; further: nearly all actives have a fitted effect of over 65% in size
Target sequence (O89049 whole entry, looked up): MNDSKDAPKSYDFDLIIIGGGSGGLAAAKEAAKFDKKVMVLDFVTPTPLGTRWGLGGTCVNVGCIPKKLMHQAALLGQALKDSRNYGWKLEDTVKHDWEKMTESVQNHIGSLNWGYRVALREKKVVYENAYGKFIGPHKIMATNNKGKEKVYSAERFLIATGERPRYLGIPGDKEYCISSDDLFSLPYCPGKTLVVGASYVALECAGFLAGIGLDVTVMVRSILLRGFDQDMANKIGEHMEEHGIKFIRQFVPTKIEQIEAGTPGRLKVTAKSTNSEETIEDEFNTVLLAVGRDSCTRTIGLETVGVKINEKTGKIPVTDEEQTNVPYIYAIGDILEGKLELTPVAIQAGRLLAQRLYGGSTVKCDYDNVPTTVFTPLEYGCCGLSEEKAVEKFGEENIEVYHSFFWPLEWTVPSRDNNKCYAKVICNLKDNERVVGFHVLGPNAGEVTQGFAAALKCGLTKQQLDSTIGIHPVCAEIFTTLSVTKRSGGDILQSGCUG
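Rat TrxR1 (90 nM in the dispensed reagent) was pre-reduced with 400 uM NADPH for 5 min at room temperature, then incubated with compound for 15 min. After 400 uM selenite was added, NADPH fluorescence (Ex 340/Em 450 nm) was followed for 8 min.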
GALK inh – blocks human galactokinase activity | P51570 | Purified GALK, Kinase-Glo residual ATP luminescence | Potency, µM (highest dose often 57.5 µM), for the others: top-dose activity change, negative = inhibition, hits mostly inhibitors | 270,000 compounds, 0.007% hits | AID 1868
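Luminescence from leftover ATP (Ultra-Glo luciferase/luciferin) served as read-out after a 1 h room-temperature reaction of 5 nM GALK with 35 uM ATP and 100 uM galactose.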
TrxR1 substrate – is turned over as a substrate by rat TrxR1 | Potency, µM (top dose mostly 114 µM), inactives show at the top dose activity change, negative = substrate turnover | purified TrxR1 substrate turnover, NADPH consumption readout | 390,000 compounds, 0.01% hits; further: nearly all actives have a fitted effect of over 50% in size
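Rat TrxR1, dispensed at 90 nM, was prereduced with 400 uM NADPH (final) for 5 min at ~22 deg C, then incubated with compound 15 min before 400 uM selenite. A first-read NADPH fluorescence drop versus no-compound background flagged substrates.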
* = called active by the depositor; ? = inconclusive; . = no result shown; [ ] = remark or other dose. In the library only some 1.2% were active in any assay of this set; here they are far more common. The call rests on the fitted dose curve; in most records, active means well fitted curve in the direction sought with a large enough effect; inconclusive means small, poorly fitted or top-dose-only effect, or another doubt; inactive means no such curve, though single readings can be large; an effect the other way counts as inactive or inconclusive. On the % scale 0 is the no-effect control and ±100 the full control effect; potency means the concentration at half of the fitted maximal effect.

SMILES | NPSR antag | rTrxR1 inhibitor | GALK inh | TrxR1 substrate
NC(=N\N=Cc1ccco1)/C(N)=N/N=Cc1ccco1 | . | 79.4µM* | . | ?
CCOc1ccc(NC(=O)c2nc(SCc3ccccc3F)ncc2Cl)cc1 | . | 17.7% | . | 1.6%
COc1ccc(N2C(=O)CC(Cc3ccccc3)C2=O)cc1 (stereo unspecified) | -0.4%[46.1 µM] | 16.3% | -3.4% | 1.9%
CN(C)c1ccc(N2C(=O)CC(Sc3ccccc3C(=O)O)C2=O)cc1 (stereo unspecified) | 10.9% | 79.4µM* | . | -8.9%
CCOC(=O)c1sc(=NC(=O)c2ccc(OC(C)C)cc2)n(C)c1C | 5.01µM* | 22.9%[57.1 µM] | 6.2% | 11.9%[57.1 µM]
COc1cccc(C2c3c(oc4ccccc4c3=O)C(=O)N2CCCN2CCOCC2)c1OC (stereo unspecified) | . | 18.0% | . | -1.9%
CCN1CCN(C(c2cccc(OC)c2)c2c(O)cc(C)n(Cc3ccco3)c2=O)CC1 (stereo unspecified) | . | 11.2µM* | . | 2.1%[57.1 µM]
COc1ccc(N2C(=O)CC(Sc3ccccc3C(=O)O)C2=O)c([N+](=O)[O-])c1 (stereo unspecified) | 11.3% | 70.8µM* | 1.2% | 2.7%
COC(=O)c1cc(NC(=S)NC(=O)c2ccccc2)ccc1N1CCOCC1 | . | 28.2µM* | 6.2% | -14.9%
O=C1NCCCC2c3c(cc(Br)c(O)c3Br)OC12N1CCCCC1 (stereo unspecified) | -19.9%[46.1 µM] | 25.1µM* | -0.4% | 0.9%
N/C(=N/OC(=O)c1cccc([N+](=O)[O-])c1)c1cccc([N+](=O)[O-])c1 | -0.6% | 15.3%[57.1 µM] | 3.2% | -5.1%[57.1 µM]
COc1ccc(C(=O)Nc2sc3c(c2C#N)CCN(C(C)=O)C3)cc1 | 0.8% | ? | 0.8% | 0.4%
CN(C(=O)Cn1cc(S(=O)(=O)Cc2ccccc2Cl)c2ccccc21)c1ccccc1 | . | 6.2% | . | -5.3%
COc1ccc(Cl)cc1NC(=O)c1c(NCc2ccc(C)o2)sc2c1CCCCC2 | . | ? | . | 8.9%[57.1 µM]
CCN(CC)c1ccc2c(C)c(Cl)c(=O)oc2c1 | -13.8% | -15.5% | -1.3% | 46.1%
CC(C)Cc1ccc(C(C)CC2=CCC(CN(C)C)C2=O)cc1 (stereo unspecified) | . | 44.7µM* | . | -1.2%
Cc1ccc(NC(=S)NC(=O)C2CCCC2)cc1C | . | ? | 6.3% | -18.4%
O=C1CS(=O)(=O)N(Cc2ccc(F)cc2)c2ccccc21 | . | 44.7µM* | . | -5.8%
COc1ccc(OC)c(NC(=O)CSc2ccc(-c3ccco3)nn2)c1 | . | 3.98µM* | -6.5% | -4.5%
O=C(c1ccccc1F)N1CCN(c2ccc([N+](=O)[O-])cc2-n2cccc2)CC1 | -57.7% | 11.6% | . | 3.5%
CC(=O)Nc1cccc(C(=O)/C=C/c2ccc[nH]2)c1 | 15.7%[7.67 µM] | 70.8µM* | -3.7% | -2.9%
COc1ccc(C2c3c(ncn(Cc4ccco4)c3=N)Oc3ccc4ccccc4c32)cc1 (stereo unspecified) | ? | 16.2%[0.0914 µM] | 0.3% | 0.5%
CCCc1nc2ccccc2c(C(=O)OCC(=O)Nc2cccc(S(=O)(=O)N3CCOCC3)c2)c1CC | -16.2%[46.1 µM] | 2.6% | . | -10.8%
COc1cc(C#Cc2c(-c3ccccc3)n(C)c3ccccc23)cc(OC)c1 | . | 44.7µM* | . | 35.8%
O=C(C=Cc1ccccc1)c1cccs1 | . | 70.8µM* | . | -10.4%
SMILES | NPSR antag | rTrxR1 inhibitor | GALK inh | TrxR1 substrate
COC(=O)c1ccc(C(=O)OC)c(NC(=O)/C=C/C(=O)O)c1 | 15.6% | 44.7µM* | 0.5% | 30.6%
O=Cc1cc2c3c(c1)CCCN3CCC2 | . | -16.7% | . | -4.9%
O=C(Cn1cc(SCc2c(F)cccc2Cl)c2ccccc21)N1CCCCCC1 | . | 24.6% | . | -2.5%
O=C(Nc1ccccc1F)c1ccc(Cn2nc(N3CCN(c4ccccc4)CC3)ccc2=O)o1 | . | 4.7%[57.1 µM] | . | -4.2%[57.1 µM]
CCn1nnc2cc(C(=O)Nc3ccc(Cl)cc3C)ccc21 | . | 2.7%[57.1 µM] | . | -2.4%[57.1 µM]
N#Cc1c(C(F)(F)F)cc(-c2cccs2)nc1SCc1ccc(Cl)nc1 | -5.3%[46.1 µM] | 50.1µM* | -1.8% | 148.8%
Cc1ccc(/C=C/S(=O)(=O)NCC(=O)OCC(=O)Nc2c(F)cccc2F)cc1 | . | 31.6µM* | . | -2.6%
Cc1ccc(OCC(=O)N/N=C/C=C/c2ccco2)cc1C | -12.8% | 39.8µM* | -0.9% | -11.8%
Oc1c(C(c2ccc(Cl)cc2)N2CCCC2)cc(Cl)c2cccnc12 (stereo unspecified) | -57.0% | 50.1µM* | 8.3% | 1.2%[57.1 µM]
Brc1ccc(C2Nc3cccc4cccc(c34)N2)cc1 | . | ? | . | -9.1%
CCN(C(=O)C(C)N1C(=O)/C(=C/c2ccco2)SC1=S)C1CCS(=O)(=O)C1 (stereo unspecified) | . | -39.9% | -0.3% | 4.3%
CCOC(=O)c1c(-n2cnnn2)sc2c1CCCC2 | -0.1%[7.67 µM] | 26.1% | -2.7% | 40.5%
CN(C)c1ccc(/C=C2\CCc3ccccc32)cc1 | . | 0.1% | . | 13.1%
O=C1/C(=C/c2ccsc2)CC/C1=C\c1cccs1 | . | 2.8%[57.1 µM] | . | 6.3%[57.1 µM]
COc1cc(C2c3c(n[nH]c3C)C(=O)N2c2ccc(C)cc2)ccc1O (stereo unspecified) | -10.6%[46.1 µM] | 31.6µM* | 1.2% | 6.7%[57.1 µM]
O=C(c1ccco1)N1CCN(S(=O)(=O)c2ccc(Br)s2)CC1 | -7.2%[46.1 µM] | 10µM* | -0.3% | 10.1%
Cn1c(=O)[nH]c(=O)c2c1nc([N+](=O)[O-])n2Cc1ccccc1 | -2.9%[7.67 µM] | 6.31µM* | 6.7% | -3.5%
Cc1cc(C#Cc2c(-c3ccccc3)n(C)c3ccccc23)ccc1F | . | 35.5µM* | . | 13.9%
COc1ccc(NC(=O)CCS(=O)(=O)c2cccc3nonc23)cc1 | 4.4% | -36.8% | 1.6% | 4.9%[57.1 µM]
CCCc1cc(=O)oc2cc(C)cc(OCC(=O)Nc3ccccn3)c12 | . | 27.1% | -5.5% | 17.3%
COc1ccccc1N1CCN(S(=O)(=O)c2c(C)nc3sc(C)c(C)n3c2=O)CC1 | . | 6.5% | . | 0.3%
COc1ccc(CCNC(=O)CSc2ccc(-c3ccco3)nn2)cc1OC | 7.5% | ? | 1.9% | 0.0%
CCn1nc(C)cc1C(=O)Sc1cccc(Br)c1 | ? | 7.94µM* | 0.1% | 6.9%
CN(C(=O)COc1ccccc1C(=O)Nc1ccccc1)c1ccccc1 | . | 7.1% | . | -4.0%
O=[N+]([O-])c1ccc2c(c1)S(=O)(=O)C=C2 | . | 2.12µM* | . | 19.3%[57.1 µM]
SMILES | NPSR antag | rTrxR1 inhibitor | GALK inh | TrxR1 substrate
Cc1ccc(N2C(=O)CC(Sc3ccccc3C(=O)O)C2=O)cc1 (stereo unspecified) | 14.8% | ? | -0.9% | -5.9%
CCOc1cc(/C=C2/C(=O)ON=C2C)ccc1O | . | ? | -0.5% | -9.9%
COC(=O)N1C(=O)[C@@](c2ccccc2)(C2CCCC2)N1C(=O)OC | . | 8.91µM* | . | -6.1%
COc1ccc(N2C(=O)CC(NCCNc3ccc([N+](=O)[O-])cn3)C2=O)cc1 (stereo unspecified) | 12.2% | 14.1µM* | 1.4% | -6.2%
Cc1cccc(-c2nc(CS(=O)CC(=O)NCCc3ccccc3)c(C)o2)c1 (stereo unspecified) | . | 7.5% | 2.1% | 2.1%
CC(OC(=O)c1ccc2ccccc2c1)C(=O)N(C)Cc1ccccc1 (stereo unspecified) | . | -13.5% | . | -14.0%
O=C(CSCC(=O)OCn1nnc2ccccc2c1=O)Nc1ccc(Cl)cc1 | -15.4%[46.1 µM] | 17.8µM* | -1.8% | 1.1%
CC1=C(C)/C(=N\OS(=O)(=O)c2ccc(C)cc2)C=CC1=O | ? | ? | -1.2% | -11.5%
CCSc1cnn(-c2ccccc2)c(=O)c1SCC | 12.6µM* | -1.8% | 1.0% | 3.5%
